Compound activity (PubChem)
KB-V1 MDR tox: kills drug-selected multidrug resistant KB-V1 cells | KB-V1 MDR cells viability, CellTiter-Glo, 72 h | Potency, µM (top dose mostly 46.1 µM), actives largely listed as cytotoxic | actives 3.4% (n = 400,000) | AID 1347076; note: % is set by controls: 0 for no effect and ±100 for the full control effect; nearly all actives have a fitted effect of over 60% in size
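In this primary screen, KB-V1 cells overexpressing P-gp are incubated with library compounds (lowest to highest concentration) for 72 h at 37 degrees C before a luminescent ATP viability read.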
PINK1 expr mod: PINK1 expression modulation; PINK1 immunofluorescence, high-content cytometry, 24 h; Potency, µM (top dose mostly 76.6 µM), inactives show top-dose activation (PINK1 increase), hits mostly activators; actives 0.2% (n = 410,000); AID 624263; active = well fitted activation curve with a large enough effect; inconclusive = small, poorly fitted or top-dose-only effect; cell line not stated here; note: % of control where 0% means no effect; nearly all actives have a fitted effect of over 65% in size
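Readout is PINK1 immunofluorescence, quantified alongside mitochondrial, cell and nuclear markers by laser-scanning microplate cytometry. Cells from a stable line were exposed to compound titrations (5 concentrations) for 24 hours, with CCCP controls.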
MCF10A rerep: induces DNA re-replication in MCF 10a normal breast cells; Potency, µM (titrated, usually from 46.1 µM), for the others: at the highest dose activity, positive = re-replication, most hits filed as activators; MCF 10A DNA re-replication, Hoechst nuclear intensity, 48 h; actives 2.9% (n = 350,000); AID 624296; note: % of control where 0% means no effect; nearly all actives have a fitted effect of over 50% in size
PTAP TSG101 blk: blocks PTAP/TSG101 interaction to inhibit HIV-1 budding. Fluorescence polarization, FITC-PTAP peptide / Tsg101 binding. Potency, µM (top dose mostly 115 µM), for the others: at the top dose activity change, negative = inhibition, usual class: inhibitors. 340,000 tested, under 10 active. AID 493005; active = well fitted inhibition curve with a large enough effect in the main read-out, with a control signal flat, not every such curve was filed as active; inconclusive = small, poorly fitted or top-dose-only effect, or effect the other way, or a change in a side signal; inactive = no such curve, though single readings can be large or run the other way; note: % of control where 0% means no effect
Target sequence (Q99816 whole entry, looked up): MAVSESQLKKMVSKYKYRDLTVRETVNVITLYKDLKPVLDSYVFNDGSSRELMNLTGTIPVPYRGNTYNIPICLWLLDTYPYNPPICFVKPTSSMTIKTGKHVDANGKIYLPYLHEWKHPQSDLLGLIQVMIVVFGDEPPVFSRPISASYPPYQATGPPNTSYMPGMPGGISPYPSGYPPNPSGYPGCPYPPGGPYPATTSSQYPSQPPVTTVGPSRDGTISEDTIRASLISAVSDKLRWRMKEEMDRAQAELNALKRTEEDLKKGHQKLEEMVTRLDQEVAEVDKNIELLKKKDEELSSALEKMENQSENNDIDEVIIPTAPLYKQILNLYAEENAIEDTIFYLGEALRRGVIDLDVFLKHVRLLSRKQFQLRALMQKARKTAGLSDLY
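Compounds were pin-transferred onto Tsg101 binding domain (10 uM final) in HEPES pH 7.5 buffer, then FITC-PTAP peptide was added at 50 nM final. After 20 min at RT, polarization reported peptide displacement across a qHTS concentration series.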
SW480 rerep: DNA re-replication induction in SW480 cells; SW480 DNA re-replication, Hoechst DNA content imaging, 48 h; Potency, µM (titrated, usually from 46.1 µM), inactives show at the highest dose re-replication activation, hits mostly activators; actives 1.8% (n = 340,000); AID 624297; note: % of control where 0% means no effect; nearly all actives have a fitted effect of over 55% in size
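Image-based read-out: total Hoechst fluorescence of nuclei (405 nm excitation, 500-530 nm emission), with hits raising the fraction of high-intensity nuclei. SW480 colon cells incubated 48 hr with compounds at 37 C.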
KB-3-1 cytotox: KB-3-1 parental cell cytotoxicity; KB-3-1 viability, CellTiter-Glo ATP luminescence, 72 h; Potency, µM (doses to about 46.1 µM), most hits filed as cytotoxic; actives 1.4% (n = 400,000); note: % is set by controls: 0 for no effect and ±100 for the full control effect; nearly all actives have a fitted effect of over 60% in size
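Multi-concentration cytotoxicity screen in KB-3-1 cells grown in DMEM lacking phenol red with 10% FBS. After 72 h at 37 °C with compound, ATP-dependent luminescence was recorded.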
Numbers without * were called inactive; i = inactive; ? = inconclusive; . = not tested or not shown; [ ] = another dose, or the depositor's remark. In the library only some 6.8% were active in any assay of this set; here they are far more common. Unless noted, calls come from the whole dose curve; as a rule, active = well fitted curve in the direction sought with a large enough effect; inconclusive = small, poorly fitted or top-dose-only effect, or another doubt; inactive = no such curve, though single readings can be large; an effect the other way counts as inactive or inconclusive. Potency is the fitted concentration of half-maximal effect.

SMILES | KB-V1 MDR tox | PINK1 expr mod | MCF10A rerep | PTAP TSG101 blk | SW480 rerep | KB-3-1 cytotox
Cc1nc2ccccn2c1C(=O)/C=C/c1ccc(F)cc1 | 16µM* | -2% | ? | -7% | ? | 16µM*
CCc1ccc(NC(=O)CC2C(=O)N(c3cccc(C)c3)C(=O)N2CCC(C)C)cc1 (stereo not drawn) | . | 2% | . | . | . | .
O=C(O)c1cc(N/N=C/C=C/c2ccccc2)ccc1Cl | i | -1% | 21µM* | -1% | -8% | i
COc1ccc(-n2nc(C(=O)NCC(=O)N3CCN(c4cccc(Cl)c4)CC3)c3ccccc3c2=O)c(OC)c1 | 12µM* | 1% | 11% | -1% | 6% | i
Cc1ccc(C2Nc3ccc4ccccc4c3C3=C2C(=O)CC(C)(C)C3)o1 (stereo not drawn) | 10µM* | -3%[38.3 µM] | ? | -4% | ? | i
CC1=C(C(=O)OCc2ccc3c(c2)OCO3)C(c2ccccc2)NC(=O)N1 (stereo not drawn) | 12µM* | . | -7% | -5% | -3% | 23µM*
COc1ccc(-c2cc3ccc(O)cc3oc2=O)cc1 | i | 1% | 18µM* | -4% | 18µM* | i
NC(=O)C1CCN(c2ncc(-c3cccc(N4CCOCC4)c3)s2)CC1 | i | . | . | . | . | i
CCOc1cccc(-c2nnc3sc(COc4ccc(Cl)cc4)nn23)c1 | ? | 9% | ? | 1% | -1% | 21µM*
COc1ccccc1N1CCN(c2nc3c(C)cccn3c(=O)c2C=O)CC1 | 23µM* | -5%[38.3 µM] | 9% | -1% | -3% | i
COC(=O)[C@]12CCCCC=C1N(CCc1ccc(OC)c(OC)c1)C(=O)[C@H](CC(=O)NCC13CC4CC(CC(C4)C1)C3)C2 | 18µM* | . | . | . | . | ?
COc1cc(C(=O)Nc2ccc(C)cn2)c([N+](=O)[O-])cc1OC | i | 0% | 1% | -2% | -9% | i
CC(C)(C)OC(=O)N[C@@H](Cc1ccccc1)c1nnc(S(=O)(=O)Cc2cccc(F)c2)o1 | 18µM* | 0% | ? | -1% | ? | 18µM*
N#CC1=C(SCC(=O)NC2CCCCC2)NC(=O)CC1c1ccco1 (stereo not drawn) | i | 3% | ? | 2% | 22% | 15µM*
COc1ccc(S(=O)(=O)Nc2ccc3c(c2)CCCN3S(=O)(=O)c2ccc(C)cc2)cc1F | i | 1% | . | . | . | i
COCC(=O)N1CCC2(CC1)CN(C(=O)Nc1ccc(OC)cc1)C2 | . | 0% | . | . | . | .
CCN(CC)CCCNC(=O)c1sc2nc(-c3ccc(F)cc3)cn2c1C | 16µM* | -28%[38.3 µM] | 23µM* | -8% | ? | i
CCc1cc(C(=O)N/N=C/c2ccc(OC)cc2)c2ccccc2n1 | ? | 7% | 16µM* | 0% | ? | ?
CC(=O)Nc1ccc(NC(=O)CSc2nccn2Cc2ccc3c(c2)OCO3)cc1 | . | 17% | . | . | . | .
Cc1cc(C(=O)NCC2CCC3(CCN(Cc4ccc5ccccc5c4)CC3)O2)n(C)n1 (stereo not drawn) | . | 1% | . | . | . | .
Cc1cccc(N2CCN(C(=O)c3cccn4c(=O)c5cc(Cl)ccc5nc34)CC2C)c1 (stereo not drawn) | i | 0% | . | . | . | i
N#Cc1nc(-c2ccc(OCc3ccccc3Cl)cc2)oc1N1CCCCCC1 | i | 4% | . | . | . | i
COc1cc(CNc2ccc(N3CCN(C(C)=O)CC3)cc2)ccc1OCc1ccc(F)cc1 | i | -2% | 10µM* | -9% | 1% | i
Cc1cccc(CSc2cn(CC(=O)N3CCCCC3)c3ccccc23)c1 | . | 0% | . | . | . | .
Cc1nn(C)cc1CN(C)C(=O)c1nn2c(c1Cl)NC(c1cccs1)CC2C(F)(F)F (stereo not drawn) | 18µM* | . | ? | -3% | -3% | i
SMILES | KB-V1 MDR tox | PINK1 expr mod | MCF10A rerep | PTAP TSG101 blk | SW480 rerep | KB-3-1 cytotox
CCC1Oc2ccc(C)cc2N(CC(=O)N2CCN(c3ccccc3OC)CC2)C1=O (stereo not drawn) | . | 0% | . | . | . | .
CC(O)CNc1ncnc2nc[nH]c12 (stereo not drawn) | i | 0% | 0% | -3% | -23% | i
CCN1CCc2c(sc(NC(=O)Nc3ccc(Cl)c(Cl)c3)c2C(N)=O)C1 | i | 14µM* | 9.2µM* | ? | 15µM* | i
O=C(Cn1cnc2c(oc3nc4c(cc32)CCCC4)c1=O)Nc1cccc(Cl)c1 | i | 11% | 18µM* | 2% | ? | i
CCOc1ccc(NC(=O)c2ccc(F)c(S(=O)(=O)N3CCN(c4ccccn4)CC3)c2)cc1 | 2.3µM* | 2%[38.3 µM] | 2% | . | 2% | i
Oc1ccc(CNc2ccccc2)c2cccnc12 | i | ? | ? | -1% | ? | ?
O=C(c1cc(-c2ccccc2)nn1-c1ccccc1)N1CCN(S(=O)(=O)c2ccc(F)cc2)CC1 | ? | -1% | ? | 2% | -6% | i
Cc1ccc(Cn2c(/C=C/c3ccco3)nc3ccccc32)cc1 | ? | 26% | -2% | -4% | -9% | i
Cc1ccc(OCC(=O)NNc2c3ccccc3nc3ccccc23)cc1 | 18µM* | -1% | ? | -2% | . | i
COc1cc(C(=O)NC2CC3CCCC(C2)N3CC(=O)Nc2ccccc2)cc(OC)c1OC (stereo not drawn) | i | 2% | -1% | -3% | 1% | i
Cc1cccc(-n2c(C)nc3cc(C(=O)NC4CCCCCC4)ccc32)c1 | i | 6% | . | . | . | i
COc1ccc(/C=C/C(=O)N2CCC(c3nc4ccccc4o3)CC2)cc1OC | . | 1% | . | . | . | .
COc1ccc(C2CC(=O)N(CC(=O)Nc3ccc(C)c(Cl)c3)c3ccccc3S2)cc1OC (stereo not drawn) | 18µM* | 3% | . | . | . | ?
S=C(NNc1ccc2ccccc2c1)NC1CCCCC1 | ? | 9% | 4.6µM* | -3% | ? | ?
Cc1ccc(-n2ccn(CC(=O)c3ccc(F)cc3)c(=O)c2=O)cc1C | . | 0% | . | . | . | .
Cc1ccc(C)c(N2CCN(C(=O)Nc3ccc4c(c3)N(C)C(=O)CS4)CC2)c1 | i | 7% | 3% | -1% | 2% | i
